The source of these data is ChEMBL document CHEMBL3988442, “University of Dundee, Small-Polar-MMV Screening Library” (2021).

For test [1], the target named is T1, Aspartate--tRNA(Asp/Asn) ligase (Mycobacterium tuberculosis (strain ATCC 25618 / H37Rv)) (UniProt P9WFW3). Note: in the data most compounds retested in dose-response had high values.
T1 sequence (whole entry): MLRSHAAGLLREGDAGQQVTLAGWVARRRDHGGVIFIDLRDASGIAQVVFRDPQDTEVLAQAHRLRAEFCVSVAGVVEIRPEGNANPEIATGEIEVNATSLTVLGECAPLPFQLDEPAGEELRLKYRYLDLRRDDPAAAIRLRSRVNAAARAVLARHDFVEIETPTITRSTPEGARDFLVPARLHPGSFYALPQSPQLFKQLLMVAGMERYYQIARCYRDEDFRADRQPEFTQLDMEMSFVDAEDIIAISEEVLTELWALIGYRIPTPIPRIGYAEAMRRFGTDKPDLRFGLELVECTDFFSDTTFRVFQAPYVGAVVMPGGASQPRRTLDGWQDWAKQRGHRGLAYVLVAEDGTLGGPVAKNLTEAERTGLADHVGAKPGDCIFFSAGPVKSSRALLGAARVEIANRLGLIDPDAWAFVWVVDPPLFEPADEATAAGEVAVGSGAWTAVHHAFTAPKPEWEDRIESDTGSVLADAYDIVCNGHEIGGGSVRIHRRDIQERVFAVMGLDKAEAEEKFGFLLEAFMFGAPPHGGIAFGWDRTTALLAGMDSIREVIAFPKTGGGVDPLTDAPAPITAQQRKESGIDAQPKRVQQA
As to the kind of experiment: Assay for Asp RNA synthetase-1 from Mycobacterium tuberculosis. The following applies: 30 µM. It counts as functional. Also noted: scale not given: direction of the effect not stated beside the values.

For test [2], the target named is Shiga toxin 2 (Escherichia coli O157:H7) (UniProt P09385+P09386). As to the kind of experiment: E. coli 0.157:H7 Shiga Toxin SOP - stx2 screening assay. It counts as functional. More on the design: scale not given: direction of the effect not stated beside the values. The following applies: 30 µM.

Consider `CCN1CCN(C(=O)c2cc(C(=O)OC)nn2-c2ccccc2)CC1`, for which the Percent Effect was found to be 2.94% in test [1] and 26.1% in test [2].
With `CCn1ccnc1CN1CCN(C(C)C(=O)N2CCC(C)CC2)CC1` (stereo not drawn), the Percent Effect in test [1] was -3.5%; in test [2] it was -22.7%.
`CN(C)c1ccc(C(=O)NCC2(O)CCOCC2)cc1`: the Percent Effect in test [1] is -2.13%; in test [2], -12.5%.
On the same counts, the results for `CCn1ccnc1CN1CCCN(C(=O)c2cccn2C)CC1` are -3.17% and 5.64%.
As to `Nc1nc(CN2CCCC(Cn3cncn3)C2)nc2ccccc12` (stereo not drawn), the Percent Effect in test [1] was 0.466%; in test [2], -13.2%.
As to `Cc1nccn1-c1cccc(C2CCCN2S(=O)(=O)N(C)C)n1` (stereo not drawn), the results for the Percent Effect in test [1] and in test [2] were 1.37% and -8.96%, respectively.
On to `O=C(c1ccccn1)N1CCc2nc(-c3cnccn3)nc(O)c2C1`, for which the Percent Effect in test [1] was -1.53%; in test [2], -15.6%.
As to `O=C(Cn1cc(C(=O)O)ccc1=O)NCc1ccc(F)c(Cl)c1`, the Percent Effect was 3.08% in test [1] and -51.8% in test [2].
The corresponding values for `COc1cccc(NC(=O)N(CCO)Cc2ccsc2)c1` are -1.36% and -14.3%.
With `CCOC(=O)N1CCN(C(=O)c2sc(-c3ccc(F)cc3)nc2C)CC1`, the Percent Effect in test [1] was -0.364%; in test [2] it was 8.24%.
Consider `Cc1ncc2c(n1)CN(Cc1nnc(-c3occc3C)o1)CC2`, for which the Percent Effect in test [1] was 12.2%; in test [2], -43.7%.
`COCCOc1ccc(NC(=O)C2CCCN(C(N)=O)C2)cn1` (stereo not drawn): the results for the Percent Effect in test [1] and in test [2] were -2.23% and -2.19%, respectively.
Turning to `CC(C)N(C)Cc1cnc2n1CCN(C(=O)NC1CCCC1)C2`, the Percent Effect in test [1] was -1.4%; in test [2] it was -28.1%.
`Fc1cccc(-c2nc(CN3CCOC(Cn4cncn4)C3)co2)c1` (stereo not drawn): the figures for the Percent Effect in test [1] and in test [2] were -4% and 1.8%, respectively.
On the same counts, the results for `CC(NC(=O)COc1nc(C(C)(C)C)no1)c1ccco1` (stereo not drawn) are -2.04% and 16.4%.
Consider `CC(Cn1cccn1)NCc1nc(-c2cccc(Cl)c2)no1` (stereo not drawn), for which the Percent Effect was -3.34% in test [1] and 22.5% in test [2].
In the case of `COCCN1CCN(C(C)C(=O)Nc2ccnn2C(C)C)CC1` (stereo not drawn), the Percent Effect is 0.69% in test [1] and -2.27% in test [2].
The corresponding values for `CC(CN1CCCC1)C(=O)N1CCC(c2nccn2CC2CC2)CC1` (stereo not drawn) are -0.479% and -15.6%.
As to `CCOc1ncccc1CNC(=O)Nc1ccc(N(C)C)nc1`, the Percent Effect in test [1] was 3.77%; in test [2], -48.5%.
